Tg IFNy HTS: blocks Toxoplasma gondii growth in the presence of IFN-gamma | Toxoplasma gondii growth in IFN-gamma-treated host cells; stronger effect = lower value | activity change, negative = inhibition, % (no concentration beside the values) | 69,000 compounds, 3.8% hits | AID 1259416; in the data active = activity change below about -70%, passing the limit was not always enough;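 also: host cells are HeLa cells infected with Toxoplasma gondii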
* = called active by the depositor. Many of the other results were omitted from the sample, so hits are more common in it than they were.

SMILES	Tg IFNy HTS
COc1ccc(NC(=O)c2nnn(Cc3nc(-c4cccc(OC)c4OC)oc3C)c2C)cc1Cl	32
Cc1cccc(CN2C[C@H]3[C@H](C(=O)N4CCOCC4)CCS(=O)(=O)[C@H]3C2)c1	-1
O=C(c1cnccn1)N1CCCC2(CCN(Cc3ccncc3)C2=O)C1 (centres undefined)	6
Cc1cc(C[C@@H]2CCC[C@H]2NCc2c(C)nn(-c3ccc(F)cc3)c2C)on1	77
COc1ccc(CC(=O)N2CCc3ncnc(NC4CC4)c3CC2)cc1	-69
OCC1(Cc2cccc(C(F)(F)F)c2)CCN(c2ccc3ccccc3n2)CC1	0
COc1ccc2c3c(n(C)c2c1)[C@@H](CO)N(C(C)=O)CC31CCN(C(=O)c2cnccn2)CC1	368
CCN1C[C@H](COC)[C@@]2(CCN(C(=O)c3ccc4ccccc4c3)C2)C1	0
COc1cc2c(cc1OC)C(c1c(-c3ccccc3)noc1C)=NCC2	-38
CCc1nc(N)nc(N)c1-c1ccc(Cl)cc1	-95*
Oc1c(Cl)cc(Cl)cc1C1Nc2cc(Cl)c(C(F)(F)F)cc2N1 (centres undefined)	-88*
Cc1ccc(C2c3[nH]c4ccccc4c3CCN2C(=O)c2cccnc2)cc1 (centres undefined)	68
C[C@H](CO)N1C[C@H](C)[C@H](CN(C)C(=O)Cc2cccnc2)Oc2cc(C#Cc3ccccc3F)ccc2S1(=O)=O	-89*
CS(=O)(=O)N1CCS(=O)(=O)[C@H]2CCN(CC3CC3)CC[C@@H]21	-11
Cc1ccc2[nH]nc(C(=O)N3CCCC3c3ccc(Cc4ccccc4F)cn3)c2c1 (centres undefined)	-105*
CC(C)CN1CCC(N2CCC(C(=O)N(C)C)CC2)CC1	0
O=C(NCCc1csc(-c2ccc(Cl)cc2)n1)c1c(F)cccc1F	-4
O=c1[nH]c(NCCO)nc2sc3c(c12)CCCC3	9
Cc1cnc(C(=O)N2CC3CCC2C3OCCN(C)C)cn1 (centres undefined)	2
O=C(Nc1nc2c(s1)CCCCCC2)C1=NN(C2CCS(=O)(=O)C2)C(=O)CC1 (centres undefined)	-32
CCN1C(=O)CCc2cc(NS(=O)(=O)c3cccc(F)c3)ccc21	194
CCn1ccnc1CC1COc2ccccc2O1 (centres undefined)	-18
CC(C)CC(=O)Nc1ccc(S(=O)(=O)N2CCC3(CC2)Nc2ccccc2-n2cccc23)cc1	1
Cc1noc(C)c1C(=O)Nc1ccc(Cl)cc1	10
O=C(CNC1CCN(Cc2ccccc2)CC1)NCCC1=CCCCC1	-10
SMILES	Tg IFNy HTS
CC(C)NC(=O)N1CCc2ncc(CN(C)Cc3ccco3)n2CC1	-48
Cc1csc(CN2CCOc3c(O)cc(-c4ccc(C)s4)cc3C2)n1	-6
COc1ccc(NC(=O)c2nc(Nc3ccc(C)cc3)c3ccccc3n2)c(OC)c1	-112*
Cn1cc(C(=O)O)c(=O)c2ccccc21	-6
COc1ccc2[nH]c(C(=O)NC(C)c3ccc4c(c3)CCCO4)c(NC(C)=O)c2c1 (centres undefined)	15
COc1ccc(S(=O)(=O)Nc2ccc3c(c2)C(=O)N([C@@H](C)CO)C[C@@H](C)[C@@H](CN(C)Cc2ccc(C(F)(F)F)cc2)OCCCC[C@@H](C)O3)cc1	-109*
CCN1CC2(CCN(C(=O)NC(C)C)CC2)C2(CCNC2=O)C1 (centres undefined)	0
COc1ncc(-c2nccn2CCNc2ccncc2C)cn1	2
CCN1CCC(c2nc3ccc(NC4CCC4)cn3n2)CC1	-46
CCCCC(=O)Nc1cc2nc(CCCC)n(Cc3ccccc3Cl)c2nc1C	-57
COc1ccc(CNC(=O)Cn2ncc3c(N4CCN(c5ccccc5)CC4)ncnc32)cc1	-102*
CCS(=O)(=O)N1CCc2cc(OC)c(OC)cc2C1c1ccc(OC)c(OC)c1 (centres undefined)	36
Cn1c(=O)c2c3nc4ccccc4cc3c(=O)n(C)c2n(C)c1=O	-13
CCCn1ncc(C(=O)N2CCC(CO)(Cc3ccccc3Cl)CC2)c1C	3
COC(=O)c1cnc(Sc2ccc(Cl)cc2)nc1C(F)(F)F	-101*
COc1cccc(CC(=O)N2CCC3(CC2)Nc2cc(OC)ccc2-n2cccc23)c1	-34
CN(C)CC1(O)CCCN(C(=O)c2cnc3c(c2)ncn3C)C1 (centres undefined)	-2
COc1cccc(-c2ccc3c(c2)O[C@@H](CN(C)Cc2cccnc2)[C@@H](C)CN([C@@H](C)CO)S3(=O)=O)c1	-55
COc1ccc(-c2nc3c(s2)CN(S(=O)(=O)c2cccc(C)c2)CC3)cc1OC	-89*
CCCCSc1nc2sc3c(c2c(=O)n1-c1ccc(C)cc1)CCC3	-19
CN1CC2(CCN(C(=O)c3cc(-c4cccs4)nn3C)C2)OC1=O (centres undefined)	4
NC(=S)N/N=C/c1ncccc1N	-80*
Cc1ccc(NC(=O)Cn2ncc3c(N4CCN(c5ccccn5)CC4)ncnc32)cc1C	-55

High-throughput results as filed in PubChem BioAssay.
